“And” between values parts separate entries of the source, which are not always exact repeats. Equal values may be shown once. The whole screen tested about 5,500 compounds, of which about 2,000 (36%) were called active. Inconclusive results (about 18%) are left out. Cut-off read from the data, not from the text of the source: active = normalized growth mostly below about 0.91 (no sharp cut-off); inconclusive = no clear call, values can overlap the other calls; inactive = mostly above about 0.92. The list shows a part of the results.
Assay: chemical genetic growth profiling, strain panel (AID 1159580);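 note: tested at 20 µM; growth read once vehicle control cultures reached saturation at 30 °C; 1 = growth at the plate median or of vehicle wells; lower values mean less growth of the strain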
Settings: growth OD

Measured: normalized growth

CN1CCN(C2=Nc3ccccc3Oc3ccc(Cl)cc32)CC1
inactive: S. cerevisiae deletion strains, locus YJR075W, strain HOC1, stronger effect = lower value 0.996 | S. cerevisiae deletion strains, locus YKL009W, strain mrt4, stronger effect = lower value 0.98 | S. cerevisiae deletion strains, locus YKL068W, stronger effect = lower value 0.992 | S. cerevisiae deletion strains, locus YKL085W, strain MDH1 (second series), stronger effect = lower value 1.02 | S. cerevisiae deletion strains, locus YKL085W, strain MDH1, stronger effect = lower value 1.02 | S. cerevisiae deletion strains, locus YKL160W, strain elf1, stronger effect = lower value 0.958 | S. cerevisiae deletion strains, locus YKL190W, strain CNB1, stronger effect = lower value 1 | S. cerevisiae deletion strains, locus YKR001C, strain vps1, stronger effect = lower value 0.998 | S. cerevisiae deletion strains, locus YKR026C, strain gcn3, stronger effect = lower value 0.983 | S. cerevisiae deletion strains, locus YKR091W, strain srl3, stronger effect = lower value 0.975 | S. cerevisiae deletion strains, locus YLL001W, strain dnm1, stronger effect = lower value 1 | S. cerevisiae deletion strains, locus YLL026W, stronger effect = lower value 0.972 | S. cerevisiae deletion strains, locus YLL041C, strain sdh2, stronger effect = lower value 0.987 | S. cerevisiae deletion strains, locus YLR027C, strain aat2, stronger effect = lower value 0.975 | S. cerevisiae deletion strains, locus YLR039C, strain RIC1, stronger effect = lower value 1.13 | S. cerevisiae deletion strains, locus YLR058C, strain SHM2, stronger effect = lower value 0.986 | S. cerevisiae deletion strains, locus YLR102C, strain apc9, stronger effect = lower value 0.994 | S. cerevisiae deletion strains, locus YLR113W, strain HOG1, stronger effect = lower value 1.03 | S. cerevisiae deletion strains, locus YLR221C, strain rsa3, stronger effect = lower value 1.01 | S. cerevisiae deletion strains, locus YLR258W, strain gsy2, stronger effect = lower value 0.975 | S. cerevisiae deletion strains, locus YLR262C, strain YPT6 (second series), stronger effect = lower value 0.992 | S. cerevisiae deletion strains, locus YLR262C, strain YPT6, stronger effect = lower value 1.13 | S. cerevisiae deletion strains, locus YLR268W, strain sec22, stronger effect = lower value 0.995 | S. cerevisiae deletion strains, locus YLR320W, strain mms22, stronger effect = lower value 1.04 | S. cerevisiae deletion strains, locus YLR330W, strain CHS5, stronger effect = lower value 0.997 | S. cerevisiae deletion strains, locus YLR342W, strain FKS1 (second series), stronger effect = lower value 0.948 | S. cerevisiae deletion strains, locus YLR342W, strain FKS1, stronger effect = lower value 0.994 | S. cerevisiae deletion strains, locus YLR357W, strain rsc2, stronger effect = lower value 0.964 | S. cerevisiae deletion strains, locus YLR370C, strain arc18, stronger effect = lower value 0.967 | S. cerevisiae deletion strains, locus YLR371W, strain rom2, stronger effect = lower value 0.995 | S. cerevisiae deletion strains, locus YLR384C, strain iki3, stronger effect = lower value 1 | S. cerevisiae deletion strains, locus YLR418C, strain cdc73, stronger effect = lower value 0.988 | S. cerevisiae deletion strains, locus YML016C, strain PPZ1, stronger effect = lower value 0.981 | S. cerevisiae deletion strains, locus YML032C, strain rad52, stronger effect = lower value 0.989 | S. cerevisiae deletion strains, locus YML120C, strain ndi1, stronger effect = lower value 1.01 | S. cerevisiae deletion strains, locus YML124C, strain tub3, stronger effect = lower value 0.992 | S. cerevisiae deletion strains, locus YMR058W, strain fet3, stronger effect = lower value 0.957 | S. cerevisiae deletion strains, locus YMR078C, strain ctf18, stronger effect = lower value 0.979 | S. cerevisiae deletion strains, locus YMR125W, strain sto1, stronger effect = lower value 0.942 | S. cerevisiae deletion strains, locus YMR129W, stronger effect = lower value 0.964 | S. cerevisiae deletion strains, locus YMR205C, strain PFK2, stronger effect = lower value 0.995 | S. cerevisiae deletion strains, locus YMR223W, strain ubp8, stronger effect = lower value 0.976 | S. cerevisiae deletion strains, locus YMR231W, strain pep5, stronger effect = lower value 0.982 | S. cerevisiae deletion strains, locus YMR263W, strain SAP30, stronger effect = lower value 0.994 | S. cerevisiae deletion strains, locus YMR307W, strain GAS1, stronger effect = lower value 0.971 and 1.01 | S. cerevisiae deletion strains, locus YNL067W, strain RPL9B, stronger effect = lower value 1.01 | S. cerevisiae deletion strains, locus YNL071W, strain lat1, stronger effect = lower value 1 | S. cerevisiae deletion strains, locus YNL128W, strain TEP1, stronger effect = lower value 0.997 and 1.01 | S. cerevisiae deletion strains, locus YNL153C, strain GIM3, stronger effect = lower value 0.995 and 1 | S. cerevisiae deletion strains, locus YNL175C, strain NOP13, stronger effect = lower value 0.959 | S. cerevisiae deletion strains, locus YNL183C, strain NPR1, stronger effect = lower value 0.951 | S. cerevisiae deletion strains, locus YNL197C, strain WHI3, stronger effect = lower value 0.991 | S. cerevisiae deletion strains, locus YNL209W, strain ssb2, stronger effect = lower value 0.968 | S. cerevisiae deletion strains, locus YNL224C, strain SQS1, stronger effect = lower value 1 | S. cerevisiae deletion strains, locus YNL233W, strain BNI4, stronger effect = lower value 0.997 | S. cerevisiae deletion strains, locus YNL248C, strain rpa49, stronger effect = lower value 0.959 | S. cerevisiae deletion strains, locus YNL250W, strain rad50, stronger effect = lower value 0.973 | S. cerevisiae deletion strains, locus YNL271C, strain bni1, stronger effect = lower value 0.988 | S. cerevisiae deletion strains, locus YNL298W, strain CLA4, stronger effect = lower value 1.01 | S. cerevisiae deletion strains, locus YNL307C, strain MCK1, stronger effect = lower value 0.986 | S. cerevisiae deletion strains, locus YNL322C, strain KRE1 (second series), stronger effect = lower value 0.958 | S. cerevisiae deletion strains, locus YNL322C, strain KRE1, stronger effect = lower value 0.992 | S. cerevisiae deletion strains, locus YNR049C, strain mso1, stronger effect = lower value 0.968 | S. cerevisiae deletion strains, locus YNR052C, strain pop2, stronger effect = lower value 0.987 | S. cerevisiae deletion strains, locus YOL006C, strain TOP1, stronger effect = lower value 0.951 | S. cerevisiae deletion strains, locus YOL012C, strain htz1 1.28 | S. cerevisiae deletion strains, locus YOL147C, strain pex11, stronger effect = lower value 0.999 | S. cerevisiae deletion strains, locus YOR001W, strain rrp6, stronger effect = lower value 0.995 | S. cerevisiae deletion strains, locus YOR061W, strain CKA2, stronger effect = lower value 0.991 | S. cerevisiae deletion strains, locus YOR069W, strain VPS5, stronger effect = lower value 0.97 | S. cerevisiae deletion strains, locus YOR070C, strain gyp1, stronger effect = lower value 0.982 | S. cerevisiae deletion strains, locus YOR080W, strain dia2, stronger effect = lower value 0.969 | S. cerevisiae deletion strains, locus YOR083W, strain WHI5 (second series), stronger effect = lower value 1.01 | S. cerevisiae deletion strains, locus YOR083W, strain WHI5, stronger effect = lower value 0.945 | S. cerevisiae deletion strains, locus YOR106W, strain vam3, stronger effect = lower value 0.959 | S. cerevisiae deletion strains, locus YOR136W, strain idh2, stronger effect = lower value 0.994 | S. cerevisiae deletion strains, locus YOR144C, strain elg1, stronger effect = lower value 0.996 | S. cerevisiae deletion strains, locus YOR184W, strain ser1, stronger effect = lower value 0.982 | S. cerevisiae deletion strains, locus YOR231W, strain MKK1, stronger effect = lower value 1.06 | S. cerevisiae deletion strains, locus YOR265W, strain rbl2, stronger effect = lower value 0.99 | S. cerevisiae deletion strains, locus YOR270C, strain vph1, stronger effect = lower value 0.976 | S. cerevisiae deletion strains, locus YOR290C, strain snf2, stronger effect = lower value 0.941 | S. cerevisiae deletion strains, locus YOR316C, strain cot1, stronger effect = lower value 0.987 | S. cerevisiae deletion strains, locus YPL051W, strain arl3, stronger effect = lower value 0.981 | S. cerevisiae deletion strains, locus YPL055C, strain LGE1, stronger effect = lower value 1.02 | S. cerevisiae deletion strains, locus YPL078C, strain atp4, stronger effect = lower value 0.999 | S. cerevisiae deletion strains, locus YPL106C, strain sse1, stronger effect = lower value 0.946 | S. cerevisiae deletion strains, locus YPL240C, strain hsp82, stronger effect = lower value 0.987 | S. cerevisiae deletion strains, locus YPL241C, strain CIN2, stronger effect = lower value 0.995 and 0.994 | S. cerevisiae deletion strains, locus YPL256C, strain CLN2, stronger effect = lower value 1.06 | S. cerevisiae deletion strains, locus YPR119W, strain clb2, stronger effect = lower value 0.994 | S. cerevisiae deletion strains, locus YPR141C, strain kar3, stronger effect = lower value 0.987 | S. cerevisiae deletion strains, locus YPR163C, strain tif3, stronger effect = lower value 0.994 | S. cerevisiae deletion strains, locus YPR167C, strain met16, stronger effect = lower value 0.993 | S. cerevisiae deletion strains, strain wtn01, stronger effect = lower value 0.992 | S. cerevisiae strains, strain wild type, stronger effect = lower value 0.999

Reference: PubChem BioAssay AID1159580 (chemical genetic matrix, 2015)
